Measurements: PubChem BioAssay (NCI)
About 83,000 compounds went through this panel and 20% of them were active in at least one assay; those are over-represented in the sample as a whole.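 Interpretation: 100, growth as untreated; towards 0, rising growth inhibition; 0, no net growth; 0 to -100, cell death. Compounds scoring below 10 were considered active.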 The source made the active and inactive calls.

What follows are compounds tested on HL-60(TB) leukemia (assay: NCI-60 one-dose screen, 48 h (100 = growth as untreated, 0 = no growth, -100 = all killed)). Settings: 10 µM unless noted.

| SMILES | growth |
| --- | --- |
| Oc1c(I)cc(I)cc1CNCCN(Cc1ccccn1)Cc1ccccn1 | -31.5% (active) |
| COc1cc(-c2nc3ccccc3o2)cc(CN2CCCCC2)c1O | 11.9% (inactive) |
| CC1(C)NCCC[C@]2(C)[C@H]3CC[C@H]4[C@H]5[C@H](C(=O)/C=C/c6cccnc6)CCC[C@]5(CO)CC[C@@]4(C)[C@]3(C)CC[C@@H]12 | 23.9% (inactive) |
| CC(C)(C)OC(=O)NCCc1ccc(N=C=S)cc1 | 19.8% (inactive) |
| COc1ccc(/C=N/Nc2cc(=O)[nH]c3ccc(C)cc23)cc1 | 94.2% (inactive) |
| C=C1CCC2C(C)(COC(=O)CC)C(OC(=O)CC)CCC2(C)C1C/C=C1/C(=O)OCC1OC(=O)CC (centres undefined) | -43.8% (active) |
| O=C(NC(Cc1nnc2n(Cc3ccccc3)c(=O)c3c4c(sc3n12)CCCC4)c1ccccc1)c1ccccc1 (centres undefined) | -70.3% (active) |
| CCC(C)Nc1ccc(N)cc1 (centres undefined) | -9.29% (active) |
| CC(C)C[C@@H](NC(=O)[C@@H](Cc1ccccc1)NC(=O)c1cnccn1)B1Oc2ccc(C[C@H](NC(=O)[C@H](Cc3ccc4c(c3)OB([C@@H](CC(C)C)NC(=O)[C@@H](Cc3ccccc3)NC(=O)c3cnccn3)O4)NC(=O)[C@@H](N)CC3CCC4OB([C@@H](CC(C)C)NC(=O)[C@@H](CC5CCCCC5)NC(=O)C5CNCCN5)OC4C3)C(=O)NCCCC[C@@H]3NC(=O)[C@@H](Cc4ccccc4)NC(=O)[C@H](CC(=O)O)NC(=O)CNC(=O)[C@H](CCCNC(=N)N)NC3=O)cc2O1 (some centres undefined) | -2.54% (active) |
| CCC(CCCN(CC)CCc1ccccc1)OC(=O)c1cc(OC)c(OC)c(OC)c1 (centres undefined) | 95% (inactive) |
| NC(=S)N=Nc1c(O)c2ccccc2c2ccccc12 | 100% (inactive) |
| COc1cc(-c2nc3cc(Cl)c(Cl)cc3[nH]2)ccc1OCC(=O)N=Nc1c(O)[nH]c2ccccc12 | -51.5% (active) |
| COc1ccc(CC2c3cc(OC)c(OC)cc3CC[N+]2(C)CCC(=O)OCCCCCOC(=O)CC[N+]2(C)CCc3cc(OC)c(OC)cc3C2Cc2ccc(OC)c(OC)c2)cc1OC (centres undefined) | 82.9% (inactive) |
| CCCCN(CCCC)CC(O)c1ccc(OCc2ccccc2)c2ccccc12 (centres undefined) | -23.6% (active) |
| COc1ccc([C@H]2c3cc(OC)c(OC)cc3C=C(C=O)C2CO)cc1OC (some centres undefined) | -13.9% (active) |
| CN(C)c1ccc2oc(=O)c3ccccc3c2c1 | 143% (inactive) |
| NC(C(=O)O)C(O)c1ccc(OCc2ccccc2)c(OCc2ccccc2)c1 (centres undefined) | 105% (inactive) |

| SMILES | growth |
| --- | --- |
| N#Cc1ccc(NC(=O)Nc2ccc(Cc3ccc(NC(=O)Nc4ccc(C#N)cc4)cc3)cc2)cc1 | 22.4% (inactive) |
| NC(=O)CN1CCN(c2ccccc2Cl)CC1 | 92.4% (inactive) |
| O=C(Nc1cnc(Nc2ccc(N3CCOCC3)nc2)nc1Oc1ccc(C(F)(F)F)cc1)c1ccncc1 | 98.6% (inactive) |
| Oc1ccc(C2OCCO2)c2cccnc12 | 15.8% (inactive) |
| COC(=O)C1(C)Cc2cc(OC(C)=O)c(OC(C)=O)cc2N1 (centres undefined) | 19.8% (inactive) |
| Nc1nc(Br)nc2c1ncn2C1CC(O)C(CO)O1 (centres undefined) | 46% (inactive) |
| BrCc1cccc(C[P+](c2ccccc2)(c2ccccc2)c2ccccc2)c1 | 12.2% (inactive) |
| COC1=CC(c2ccc[nH]2)=N/C1=C\c1[nH]c(C)c(CC(=O)NCc2ccccc2)c1C | -0.337% (active) |
| Fc1ccc2[nH]cc(-c3nc(-c4ccsc4)cs3)c2c1 | 99.3% (inactive) |
| CC(C)C1=C[C@@]23CC[C@@H]4[C@](C)(CCC[C@@]4(C)C(=O)OCC#CCN4CCCC4)[C@H]2C[C@@H]1[C@H]1C(=O)OC(=O)[C@H]13 | 95.7% (inactive) |
| COc1ccc(/C=C/C(=O)c2cc3c(N)c(C(=O)Nc4ccc(OC)cc4)sc3nc2C)cc1 | 2.26% (active) |
| C/C(=N/NC(=O)c1sc(=S)n(C)c1N)c1cc2cc(Cl)ccc2o1 | 113% (inactive) |
| COc1ccc(C/C(C)=C(/c2ccc(OCCN3CCCCCC3)cc2)c2ccc(OC(=O)c3ccccc3)cc2)cc1 | 68.7% (inactive) |
| Nc1ccc(C2c3ccccc3Oc3ccccc32)cc1 | 115% (inactive) |
| CCOC(=O)c1c(C)nc2c(c1N)/C(=C/c1ccccn1)C(=O)N2Cc1ccccc1 | -5.96% (active) |
| N#Cc1c2ccccc2c2n1-c1ccccc1OC(c1ccccc1)C2=O (centres undefined) | 43.4% (inactive) |
| Cc1ccccc1C1N=C2Oc3ccccc3C=C2C(=O)N1 (centres undefined) | 2.2% (active) |
